Source: PubChem BioAssay (National Center for Advancing Translational Sciences (NCATS))
An excerpt weighted towards active compounds, which were near 8.7% of everything screened.
Pf growth 96h: Primary qHTS for delayed death inhibitors of the malarial parasite plastid, 96 hour incubation. P. falciparum luciferase reporter growth, 96 h. Potency, µM (top dose mostly 28.7 µM), usual class: inhibitors. 6.9% of 320,000 active
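Two parasite generations (96 h, 37 C, 5% CO2) of compound exposure in infected erythrocytes (0.05% parasitemia, 2% hematocrit). Luciferase-reporter P. falciparum; decreased luminescence indicates inhibited growth, aimed at apicoplast-acting delayed death.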
AMA1-RON2 inh: qHTS for Inhibitors of AMA1-RON; Towards Development of Antimalarial Drug Lead: Primary Screen. Plasmodium falciparum AMA1 (3D7) - RON2 peptide interaction. AlphaScreen AMA1-biotinylated RON2 peptide binding. Potency, µM (top dose mostly 58.2 µM), most hits filed as inhibitors. 0.2% of 360,000 active. AID 720542, 2013; further: nearly all actives have a fitted effect of over 45% in size
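AMA1 (3D7) with his tag at 25 nM final met compounds first, then biotinylated RON2 peptide at 25 nM; detection used donor plus acceptor beads, 10 µg/mL apiece, read by AlphaScreen after 30 min at room temperature.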
Pf growth 48h: Primary qHTS for delayed death inhibitors of the malarial parasite plastid, 48 hour incubation; P. falciparum luciferase growth in erythrocytes, 48 h; Potency, µM (doses to about 28.7 µM), usual class: inhibitors; 5.9% of 310,000 active; AID 504832, 2011
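Compounds are pin-transferred into medium, infected erythrocytes (2% hematocrit, 0.1% parasitemia final) are added, and plates sit one parasite generation at 37 C in 5% CO2. Detection reagent is then added and luminescence measured.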
VACV mCherry inh: qHTS for Stage-Specific Inhibitors of Vaccinia Orthopoxvirus: mCherry Reporter Primary qHTS; 0.63% of 310,000 active; Vaccinia virus mCherry reporter infection, fluorescence; Potency, µM (titrated, usually from 36.5 µM), most hits filed as inhibitors; calls by dose curve; tested in A549 cells; further: nearly all actives have a fitted effect of over 35% in size
VACV Venus inh: qHTS for Stage-Specific Inhibitors of Vaccinia Orthopoxvirus: Venus Reporter Primary qHTS. Vaccinia virus Venus reporter expression, fluorescence. AID 720580, 2013. 0.46% of 330,000 active. Potency, µM (highest dose often 36.5 µM), most hits filed as inhibitors; calls by dose curve; tested in A549 cells; further: nearly all actives have a fitted effect of over 30% in size
Numbers stand for hits; [ ] = another dose, or the depositor's remark. Unless noted, the call rests on the fitted dose curve; in most records, active means well fitted curve in the direction sought with a large enough effect; inconclusive means small, poorly fitted or top-dose-only effect, or another doubt; inactive means no such curve, though single readings can be large; an effect the other way counts as inactive or inconclusive.

How did Cc1ccc2cc(CNC(C)C)c(=O)[nH]c2c1 do in these assays?
Pf growth 96h: 5.2µM; AMA1-RON2 inh: inactive; VACV mCherry inh: inactive[1.46 µM]; VACV Venus inh: inactive

How did COCCC(C(=O)Oc1c(C(C)(C)C)cc(C)cc1C(C)(C)C)c1ccccc1 (stereo not drawn) do in these assays?
Pf growth 96h: 5.22µM; AMA1-RON2 inh: inactive; Pf growth 48h: 8.28µM; VACV mCherry inh: inactive; VACV Venus inh: inactive

Results for Cc1ccccc1OCc1nc2c3c(ncn2n1)-c1ccccc1CC31CCCC1 ?
Pf growth 96h: 5.22µM; AMA1-RON2 inh: inactive; Pf growth 48h: inconclusive; VACV mCherry inh: inactive; VACV Venus inh: inactive

Results for CN1c2ccccc2C2(C)CCCC3=Cc4cccc([N+](=O)[O-])c4OC312 (stereo not drawn) ?
Pf growth 96h: inconclusive; AMA1-RON2 inh: inactive; Pf growth 48h: inconclusive; VACV mCherry inh: inactive; VACV Venus inh: inactive

What do the screens show for `CC(=O)Nc1ccc(S(=O)(=O)NC2=C(N3CCN(c4ccc(F)cc4)CC3)C(=O)c3ccccc3C2=O)cc1`?
AMA1-RON2 inh: inconclusive; Pf growth 48h: 0.74µM; VACV mCherry inh: inconclusive; VACV Venus inh: inconclusive

What do the screens show for `O=C(COC(=O)c1ccccc1Nc1ccccc1)NCc1ccccc1`?
Pf growth 96h: inconclusive; AMA1-RON2 inh: inactive; Pf growth 48h: inconclusive; VACV mCherry inh: inactive; VACV Venus inh: inactive

What do the screens show for `CN(C)S(=O)(=O)n1cc(/C=C(\NC(=O)c2ccccc2)C(=O)N2CCCC2)c2ccccc21`?
Pf growth 96h: inconclusive; AMA1-RON2 inh: inactive; Pf growth 48h: inconclusive

What do the screens show for `Cc1ccc(-n2nnnc2SCC(=O)c2cc(C)n(CC3CCCO3)c2C)cc1` (stereo not drawn)?
Pf growth 96h: 1.47µM; AMA1-RON2 inh: inactive; Pf growth 48h: inconclusive; VACV mCherry inh: inactive; VACV Venus inh: inactive

What do the screens show for `C[N+]1(CC(=O)c2ccc(Br)cc2)CCOCC1`?
VACV mCherry inh: inactive; VACV Venus inh: inactive

How did COCCCn1c(=NC(=O)c2ccncc2)c(C#N)cc2c(=O)n3cccc(C)c3nc21 do in these assays?
Pf growth 96h: inactive; AMA1-RON2 inh: inactive; Pf growth 48h: 2.94µM

Results for CN1c2ccccc2C2(C)CCCC3=Cc4cc([N+](=O)[O-])cc([N+](=O)[O-])c4OC312 (stereo not drawn) ?
Pf growth 96h: inconclusive; AMA1-RON2 inh: inconclusive; Pf growth 48h: 5.9µM; VACV mCherry inh: inactive; VACV Venus inh: inactive

What do the screens show for `Cc1cc(C)cc(OCc2cc(=O)n3cc(C)sc3n2)c1`?
VACV mCherry inh: inactive; VACV Venus inh: inactive

What do the screens show for `CC1CN(C2=NC(=O)/C(=C3/C(=O)N(Cc4ccc(F)cc4)c4ccccc43)S2)CC(C)O1` (stereo not drawn)?
Pf growth 96h: 5.86µM; AMA1-RON2 inh: inactive; Pf growth 48h: inconclusive

How did Cc1cc(C)cc(NC(=O)CN2C(=O)c3ccccc3Sc3ccc(C(=O)N4CCCC4)cc32)c1 do in these assays?
VACV mCherry inh: inactive; VACV Venus inh: inactive

What do the screens show for `Cc1cccc(C)c1C(=NCCCN(C)C)c1ccccc1`?
Pf growth 96h: 4.7µM; AMA1-RON2 inh: inactive; Pf growth 48h: 9.3µM; VACV mCherry inh: inactive; VACV Venus inh: inactive

Results for COCCn1c(=O)[nH]c2cc(C(=O)N3CCN(c4cccc(C(F)(F)F)c4)CC3)ccc2c1=O ?
Pf growth 96h: 12µM; AMA1-RON2 inh: inactive; Pf growth 48h: inconclusive; VACV mCherry inh: inactive; VACV Venus inh: inactive

Results for COc1ccccc1C1CN(Cc2cccc(C)n2)Cc2ccccc2O1 (stereo not drawn) ?
VACV mCherry inh: inactive; VACV Venus inh: inactive

What do the screens show for `CCN1CCN(CCCNC(=O)c2ccc(/C=C3/Sc4ccccc4N(Cc4ccccc4F)C3=O)cc2)CC1`?
Pf growth 96h: inconclusive; AMA1-RON2 inh: inactive; Pf growth 48h: inconclusive

How did Cc1cccc(C)c1-n1c(C)cc(/C=C2\NC(=O)NC2=O)c1C do in these assays?
Pf growth 96h: 12µM; AMA1-RON2 inh: inactive; Pf growth 48h: 12µM

How did CC1CCN(S(=O)(=O)c2ccc3c(c2)CCC(=O)N3CC(=O)Nc2cccc(C#N)c2)CC1 do in these assays?
Pf growth 96h: inconclusive; Pf growth 48h: 12µM; VACV mCherry inh: inactive[7.34 µM]; VACV Venus inh: inactive[7.34 µM]

Results for O=C(CCC1CCCCC1)NCCN1C2=NC[C@H](Cc3ccc(O)cc3)N2C[C@H]1Cc1ccc(O)cc1 ?
Pf growth 96h: inconclusive; AMA1-RON2 inh: inactive; Pf growth 48h: inconclusive; VACV mCherry inh: inconclusive; VACV Venus inh: inactive

What do the screens show for `COc1ccc(N=Nc2ccc(O)c3ncccc23)cc1`?
Pf growth 96h: 0.522µM; AMA1-RON2 inh: inactive; Pf growth 48h: 0.586µM

What do the screens show for `CCOC(=O)c1cc(NC(=O)C2C3CCC(O3)C2C(=O)O)cc(C(=O)OCC)c1` (stereo not drawn)?
Pf growth 96h: inconclusive; AMA1-RON2 inh: inactive; Pf growth 48h: inconclusive; VACV mCherry inh: inactive; VACV Venus inh: inactive

How did CCCc1ccc(OCC(=O)Nc2cc(S(=O)(=O)CC)ccc2O)cc1 do in these assays?
Pf growth 96h: 12µM; AMA1-RON2 inh: inactive; Pf growth 48h: inactive; VACV mCherry inh: inactive; VACV Venus inh: inactive

What do the screens show for `CSCCC(NC(=O)c1ccccc1Cl)C(=O)N1CCN(C(C)=O)CC1` (stereo not drawn)?
Pf growth 96h: inactive; AMA1-RON2 inh: inactive[11.6 µM]; Pf growth 48h: inconclusive; VACV mCherry inh: inactive; VACV Venus inh: inactive

How did CCn1cc(C(=O)NCCc2ccc(OC)c(OC)c2)c(=O)c2cc(S(=O)(=O)N3CCOCC3)ccc21 do in these assays?
Pf growth 96h: inconclusive; AMA1-RON2 inh: inactive; Pf growth 48h: 10µM; VACV mCherry inh: inactive; VACV Venus inh: inactive

What do the screens show for `CCOc1ccc2c(c1)c(=O)c(S(=O)(=O)c1ccc(C)cc1)cn2Cc1ccccc1Cl`?
VACV mCherry inh: inactive; VACV Venus inh: inactive

Results for O=C(NNC(=O)c1ccccn1)c1cccc([N+](=O)[O-])c1 ?
Pf growth 96h: inactive; AMA1-RON2 inh: inactive; Pf growth 48h: 13µM; VACV mCherry inh: inactive; VACV Venus inh: inconclusive

What do the screens show for `CCOc1ccc(NC2=C(OC)C(=O)c3ccccc3C2=O)cc1`?
Pf growth 96h: 1.2µM; AMA1-RON2 inh: 8.9µM; Pf growth 48h: 1.2µM; VACV mCherry inh: inactive; VACV Venus inh: inactive

Results for COc1ccc(CNC(=O)CSc2ncc3c(n2)-c2cc(Cl)ccc2N(C)S3(=O)=O)cc1 ?
VACV mCherry inh: inactive; VACV Venus inh: inactive

What do the screens show for `COc1ccc(CNC(=O)c2ccc(S(=O)(=O)N3CCOCC3)cc2)cc1`?
Pf growth 96h: inconclusive; AMA1-RON2 inh: inactive; Pf growth 48h: inactive; VACV mCherry inh: inactive; VACV Venus inh: inactive

How did Cc1cc(OC(C)C(=O)N(Cc2ccco2)Cc2ccccc2F)cc(C)c1Cl (stereo not drawn) do in these assays?
VACV mCherry inh: inactive; VACV Venus inh: inactive

Results for O=C(c1ccc(-n2cncn2)c([N+](=O)[O-])c1)N1CCN(S(=O)(=O)c2ccc(Cl)cc2)CC1 ?
Pf growth 96h: 4.65µM; AMA1-RON2 inh: inactive; Pf growth 48h: inconclusive; VACV mCherry inh: inactive; VACV Venus inh: inactive
